Sampled rows, rich in hits. Any-hit rate of the full collection: about 2.3%.
M1 PAM: positive allosteric modulators of human M1 muscarinic receptor. AID 588819. CHO-K1 hM1, Fluo-8 calcium fluorescence, ACh EC20; 0% = ACh EC20, 100% = maximal ACh. actives 0.088% (n = 360,000). activation, % at 3 µM. P11229; in the data active = activation above about 19%, passing the limit was not always enough
Target sequence (P11229 whole entry, looked up): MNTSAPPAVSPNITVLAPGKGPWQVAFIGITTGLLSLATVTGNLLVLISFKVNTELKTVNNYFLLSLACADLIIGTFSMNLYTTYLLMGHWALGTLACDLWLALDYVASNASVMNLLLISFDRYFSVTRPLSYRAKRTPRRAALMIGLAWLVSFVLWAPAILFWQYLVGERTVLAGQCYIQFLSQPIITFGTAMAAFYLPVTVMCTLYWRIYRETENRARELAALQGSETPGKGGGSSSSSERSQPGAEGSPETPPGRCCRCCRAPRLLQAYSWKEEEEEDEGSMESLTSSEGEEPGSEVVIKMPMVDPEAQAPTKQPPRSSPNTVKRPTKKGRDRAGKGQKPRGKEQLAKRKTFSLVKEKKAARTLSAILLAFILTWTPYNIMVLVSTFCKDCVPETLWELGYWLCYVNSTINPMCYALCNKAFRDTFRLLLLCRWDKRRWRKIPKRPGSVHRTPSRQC
CHRM1 antagonist: blocks human M1 muscarinic receptor. P11229. CHO-K1 hM1, Fluo-8 calcium fluorescence, ACh EC80 antagonist. inhibition, % at 3 µM. actives 1.3% (n = 360,000);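 active = percent inhibition above its own plate's cutoff, namely the mean of that plate's compound wells plus 3 SD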;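 note: peak over basal fluorescence ratio during 140 s after agonist addition; 0% = ACh EC80 plus DMSO and 100% = DMSO alone without agonist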
M1 PAM parental: nonselective activator or artifact in parental CHO-K1 calcium assay. ATP EC20, Fluo-8 calcium fluorescence; 0% at ATP EC20, 100% at ATP max. activation, % at 3 µM. actives 0.02% (n = 360,000);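 active = activation above the run cutoff, the mean activation of all test compounds plus 3 SD, cut at about 40% in these data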;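 note: peak over basal fluorescence ratio in a 140 s read after ATP addition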
CHRM1 agonist: human M1 muscarinic receptor agonism | P11229 | CHO-K1 hM1, Fluo-8 calcium fluorescence, agonist mode; 0% DMSO, 100% acetylcholine EC100 | activation, % at 3 µM | actives 0.33% (n = 360,000) | AID 588814;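 active = activation above the run's mean compound activation plus 3 SD, cut at about 16% in these data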;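 note: peak over basal fluorescence ratio within a 140 s kinetic read after compound addition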
CHO-K1 Ca ag: nonselective activator or artifact in parental CHO-K1 cells. Fluo-8 calcium fluorescence; scaled to maximal ATP response, vehicle zero. actives 0.48% (n = 360,000). AID 602248. activation, % at 3 µM; in the data active = activation above about 15%;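 note: untransfected CHO-K1 host cells lacking M1 receptor as counterscreen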
CHO-K1 Ca antag: nonselective inhibitor or artifact in parental CHO-K1 cells. ATP-induced calcium, Fluo-8 fluorescence. inhibition, % at 3 µM. actives 0.6% (n = 360,000);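 active = inhibition above a per-plate cutoff, the plate's mean sample inhibition plus 3 SD, cut at about 24% in these data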;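 note: 0% = DMSO plus EC80 ATP and 100% = DMSO alone without ATP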
* marks the source's active call; other numbers are inactive results.

Results for CCC(C)N1C(=O)C2C(C(=O)Nc3cccc(OC)c3)C3C=CC2(O3)C1C(=O)NC1CCCCC1C (stereo not given) ?
M1 PAM: 8; CHRM1 antagonist: -4; M1 PAM parental: -4; CHRM1 agonist: -1; CHO-K1 Ca ag: -1; CHO-K1 Ca antag: 28*

How did CC=C1OC(n2cnc3c(N)ncnc32)C(O)C1O (stereo not given) do in these assays?
M1 PAM: 1; CHRM1 antagonist: 1; M1 PAM parental: -7; CHRM1 agonist: -2; CHO-K1 Ca ag: 0; CHO-K1 Ca antag: 1

What do the screens show for `c1ccc(CNc2nc(NCCOc3ccccc3)c3sccc3n2)cc1`?
M1 PAM: -28; CHRM1 antagonist: 43*; M1 PAM parental: -9; CHRM1 agonist: 19*; CHO-K1 Ca ag: 35*; CHO-K1 Ca antag: 28*

What do the screens show for `O=C(CC(=O)c1ccccc1)CS(=O)(=O)c1ccccc1`?
M1 PAM: 5; CHRM1 antagonist: -3; M1 PAM parental: 15; CHRM1 agonist: -3; CHO-K1 Ca ag: 0; CHO-K1 Ca antag: -2

What do the screens show for `O=C(NCc1ccc(Cl)cc1)C1CCC(=O)N(C2CCCCCC2)C1` (stereo not given)?
M1 PAM: 7; CHRM1 antagonist: -6; M1 PAM parental: 10; CHRM1 agonist: -2; CHO-K1 Ca ag: 1; CHO-K1 Ca antag: 3

What do the screens show for `Cc1ccc(C(=O)CCC(=O)OCC(=O)NNC(=O)c2ccc([N+](=O)[O-])cc2)cc1`?
M1 PAM: 6; CHRM1 antagonist: 0; M1 PAM parental: -14; CHRM1 agonist: -1; CHO-K1 Ca ag: 0; CHO-K1 Ca antag: 8

How did CN(Cc1ccc2c(c1)OCCO2)C(=O)CSc1ncnc2sccc12 do in these assays?
M1 PAM: 2; CHRM1 antagonist: -5; M1 PAM parental: 11; CHRM1 agonist: -1; CHO-K1 Ca ag: 6; CHO-K1 Ca antag: -4

Results for COC(=O)C1=C(C)Nc2ncnn2C1c1ccc(OC(=O)c2ccccc2)cc1 (stereo not given) ?
M1 PAM: 0; CHRM1 antagonist: -28; M1 PAM parental: 5; CHRM1 agonist: -4; CHO-K1 Ca ag: 0; CHO-K1 Ca antag: -17

How did O=C(Nc1cccc(-c2nc3ccccc3[nH]2)c1)c1cccc(NC(=O)c2ccco2)c1 do in these assays?
M1 PAM: -14; CHRM1 antagonist: 37*; M1 PAM parental: 8; CHRM1 agonist: -3; CHO-K1 Ca ag: 8; CHO-K1 Ca antag: -31

How did CC(OC(=O)C1CCCC1)C(=O)Nc1ncc(Cl)cc1Cl (stereo not given) do in these assays?
M1 PAM: -2; CHRM1 antagonist: 5; M1 PAM parental: -6; CHRM1 agonist: -2; CHO-K1 Ca ag: 0; CHO-K1 Ca antag: -5

How did CCNC(=S)NC1CC2CCCC(C1)N2Cc1ccc(C)cc1 (stereo not given) do in these assays?
M1 PAM: -29; CHRM1 antagonist: 69*; M1 PAM parental: 11; CHRM1 agonist: -8; CHO-K1 Ca ag: 1; CHO-K1 Ca antag: -5

How did N#Cc1ccccc1Sc1ccccc1C(=O)NCC(c1ccco1)N1CCCCC1 (stereo not given) do in these assays?
M1 PAM: -22; CHRM1 antagonist: 30*; M1 PAM parental: -6; CHRM1 agonist: -8; CHO-K1 Ca ag: 0; CHO-K1 Ca antag: -20

What do the screens show for `CCNc1nc(NC(C)C)nc(NS(=O)(=O)c2ccc(N)cc2)n1`?
M1 PAM: 8; CHRM1 antagonist: 3; M1 PAM parental: -5; CHRM1 agonist: -2; CHO-K1 Ca ag: 0; CHO-K1 Ca antag: 27*

What do the screens show for `CC(C)CCNC(=O)Nc1ccc2c(c1)N(C)C(=O)CS2`?
M1 PAM: -11; CHRM1 antagonist: 33*; M1 PAM parental: -8; CHRM1 agonist: 0; CHO-K1 Ca ag: 1; CHO-K1 Ca antag: 21

How did CCCc1cc(=O)oc2c(CN3CCCC3)c(O)c(Cl)cc12 do in these assays?
M1 PAM: 1; CHRM1 antagonist: -2; M1 PAM parental: -9; CHRM1 agonist: -2; CHO-K1 Ca ag: 0; CHO-K1 Ca antag: 29*

How did OCCC1CN(Cc2cc3c(cc2Cl)OCO3)CCN1C1CCCC1 (stereo not given) do in these assays?
M1 PAM: -18; CHRM1 antagonist: 38*; M1 PAM parental: 0; CHRM1 agonist: -8; CHO-K1 Ca ag: 1; CHO-K1 Ca antag: 10

What do the screens show for `CC1(C)N=C(N)N=C(N)N1c1cc(Cl)ccc1Cl`?
M1 PAM: 3; CHRM1 antagonist: -1; M1 PAM parental: 21; CHRM1 agonist: -9; CHO-K1 Ca ag: 0; CHO-K1 Ca antag: 0

What do the screens show for `Cc1ccnc2nc(C(=O)OCCOc3cccc(Br)c3)nn12`?
M1 PAM: 23*; CHRM1 antagonist: -20; M1 PAM parental: -5; CHRM1 agonist: 3; CHO-K1 Ca ag: 0; CHO-K1 Ca antag: 26*

How did Cc1nc2nc(SCC(=O)NCCCN3CCCC3)nn2c(C)c1Cc1ccccc1Cl do in these assays?
M1 PAM: -37; CHRM1 antagonist: 81*; M1 PAM parental: 8; CHRM1 agonist: -12; CHO-K1 Ca ag: 0; CHO-K1 Ca antag: -10

What do the screens show for `Cc1ccc(-n2cc(C(C)(C)C)[nH]c2=S)cc1`?
M1 PAM: -8; CHRM1 antagonist: 27; M1 PAM parental: -5; CHRM1 agonist: -4; CHO-K1 Ca ag: 0; CHO-K1 Ca antag: 26*

How did CCCCN1CCC(CN2C(=S)NC[C@@H]2CC(C)C)CC1 do in these assays?
M1 PAM: 6; CHRM1 antagonist: -3; M1 PAM parental: 18; CHRM1 agonist: -11; CHO-K1 Ca ag: 1; CHO-K1 Ca antag: -2

Results for CC(c1ccc(O)cc1)(c1ccc(O)cc1)c1ccc(CCBr)cc1 ?
M1 PAM: 1; CHRM1 antagonist: 1; M1 PAM parental: -7; CHRM1 agonist: 10; CHO-K1 Ca ag: 18*; CHO-K1 Ca antag: 6

What do the screens show for `Cc1ccc(C(=O)Nc2cccc(C(F)(F)F)c2)cc1NC(=O)c1c[nH]c2cc(C(F)(F)F)ccc2c1=O`?
M1 PAM: 4; CHRM1 antagonist: -3; M1 PAM parental: 22; CHRM1 agonist: -4; CHO-K1 Ca ag: 1; CHO-K1 Ca antag: -14

How did C[C@]12CCC(=O)C=C1CC[C@@H]1[C@@H]2CC[C@@]2(C)[C@H]1CC[C@@]21CCC(=O)O1 do in these assays?
M1 PAM: -21; CHRM1 antagonist: 31*; M1 PAM parental: -7; CHRM1 agonist: -8; CHO-K1 Ca ag: 4; CHO-K1 Ca antag: -9

How did O=C(CSc1nnc(CNC(=O)c2cccc(C(F)(F)F)c2)o1)NC1CCCCC1 do in these assays?
M1 PAM: 1; CHRM1 antagonist: 1; M1 PAM parental: 7; CHRM1 agonist: -3; CHO-K1 Ca ag: 0; CHO-K1 Ca antag: 5

How did CCN1CCN(S(=O)(=O)c2ccc(S(=O)(=O)N(CC)Cc3ccccc3)cc2)CC1 do in these assays?
M1 PAM: -6; CHRM1 antagonist: -4; M1 PAM parental: 10; CHRM1 agonist: -6; CHO-K1 Ca ag: 22*; CHO-K1 Ca antag: 6
